Laboratory results as given in PubChem BioAssay AID720728 (Molecular Libraries Program, Specialized Chemistry Center, …, 2013).
Active and inactive are the calls of the source. How the calls were made is not given here.

Test: mtPTP inhibition measured by calcium retention, dose response, biochemical, dry powder samples, uHTS hits, isolated mitochondria (AID 720728)
Details: calcium retention capacity

CRC/CRC0 ratio at 50 uM (fold over control, higher = inhibition), active:
COCCCNCCCOc1ccc(Cl)cc1C(C)(C)C 2.13 fold
COc1cc(NC(=O)c2cc(-c3cccc(O)c3)on2)cc(OC)c1OC 1.93 fold
C=CCNCCOCCOc1ccc(Cl)cc1C(C)(C)C 1.81 fold
O=C(CC1NCCc2ccccc21)Nc1ccc(Cl)cc1 (stereo unspecified) 1.65 fold
Cc1ccc2nc(N(CCN(C)C)C(=O)/C=C/c3cccs3)sc2c1 1.28 fold
N#Cc1c(NCCN)nc(-c2ccco2)c2c1CCCC2 1.81 fold
CN(C)CCCN1c2ccccc2Sc2ccc(Cl)cc21 1.97 fold
COc1cc(CNCCO)cc(Cl)c1OCc1ccccc1Cl 1.81 fold
Cc1cc(C)c2nc(N(CCCN(C)C)C(=O)c3ccc(S(=O)(=O)N4CCCCCC4)cc3)sc2c1 1.57 fold
CNCCC=C1c2ccccc2CCc2ccccc21 1.66 fold
CN1CCC[C@@H]1CCO[C@](C)(c1ccccc1)c1ccc(Cl)cc1 1.81 fold
CC1CCCN(CCC(=O)c2ccc(Br)cc2)C1 (stereo unspecified) 2.73 fold
CC(C)(C)c1ccccc1OCCCCCNCCO 1.82 fold
N=c1sccn1CC(=O)Nc1cccc(Oc2ccccc2)c1 1.91 fold
CNCCCC12CCC(c3ccccc31)c1ccccc12 1.82 fold
Cc1ccc2nc(N(CCCN(C)C)C(=O)CCc3ccccc3)sc2c1 1.61 fold
C=CCNCCOc1ccc(C(C)(C)c2ccccc2)cc1 1.95 fold
Cc1cc(C)c2nc(N(CCCN(C)C)C(=O)C3=COCCO3)sc2c1 1.4 fold
COc1ccc(C)c2sc(N(CCCN(C)C)C(=O)CS(=O)(=O)c3ccc(F)cc3)nc12 1.4 fold
COc1ccc(Cl)cc1C(=O)Nc1ccc(CN2CCCCC2)cc1 2.57 fold
CCN(CC)CCCN=Cc1c(O)n(Cc2ccccc2)c(=O)c2ccccc12 1.3 fold
COC(=O)c1c(NC(=O)C2CCCCC2)sc2c1CC(C)(C)NC2(C)C 2.05 fold
COc1ccc(-n2cc(CNC3CCN(C)CC3)c(-c3cccc(F)c3)n2)cc1 1.5 fold
CCN(CC)c1ccc(NC(=O)c2cc(Cl)ccc2OC)cc1 0.622 fold
C=CCNCCCOc1ccc(C)cc1Br 1.53 fold
CCOC(=O)N1CCN(S(=O)(=O)c2ccc(C(=O)N(CCCN(C)C)c3nc4c(C)c(C)ccc4s3)cc2)CC1 1.51 fold
